Reference: PubChem BioAssay AID651658 (Broad Institute, 2012)
Screen size: about 340,000 compounds; about 5,100 (1.5%) were called active. The sample holds actives, similar compounds and a random draw of the others, so the mix is not that of the screen. Unmarked numbers belong to inactive results.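 How the source made its calls: active means mean Tm shift, scaled 0 neutral to 100 positive control, at about 1.3% or above, every replicate too (limit read from the data); inconclusive means no clear call, values can overlap the other calls; inactive means the rest.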

biological target: Fibroblast growth factor 22 (Homo sapiens) (UniProt Q9HCT0); assay: binders of human FGF22 protein, primary screen, FGF22 synaptogenesis inhibitor project, biophysical, thermal shift, single point (AID 651658); conditions: recombinant FGF22 thermal shift, SYPRO orange fluorescence; at 9.99 µM; hits give high values; percent of sucrose octasulfate shift, DMSO zero
Sequence (Q9HCT0 whole entry, looked up): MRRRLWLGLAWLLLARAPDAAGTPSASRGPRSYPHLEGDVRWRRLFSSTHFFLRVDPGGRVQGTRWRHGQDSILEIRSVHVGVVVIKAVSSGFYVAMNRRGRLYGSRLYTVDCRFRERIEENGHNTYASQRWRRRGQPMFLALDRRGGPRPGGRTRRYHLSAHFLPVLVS

Row | Structure (SMILES) | activity (Tm shift, normalised)
1 | O=C(C[C@H]1CC[C@H]2[C@@H](COC[C@H](O)CN2S(=O)(=O)c2cccc(Cl)c2)O1)Nc1ccccc1 | 1.27% (active)
2 | CS(=O)(=O)N1CCN(C(=O)CSc2ccccc2)CC1 | -0.196%
3 | CCCC#Cc1ccc([C@H]2[C@H](CO)N3CCCCN(C(=O)c4ccc5c(c4)OCO5)C[C@@H]23)cc1 | 0.555%
4 | O=C(Nc1cccc(Cl)c1)c1cncn1-c1ccc(F)cc1 | 0.242%
5 | CCCNC(=O)C[C@H]1CC[C@@H]2[C@H](COC[C@H](O)CN2S(=O)(=O)c2ccccc2F)O1 | -0.049%
6 | O=C(CC(=O)N/N=C\c1ccc(F)cc1)NCCc1ccccc1 | 0.292%
7 | NS(=O)(=O)c1cccc(NC(=O)COC(=O)c2cc([N+](=O)[O-])ccc2N2CCCC2)c1 | 1.34% (active)
8 | C[C@@H]1CCCCO[C@@H](CN(C)S(=O)(=O)c2ccccc2)[C@H](C)CN([C@H](C)CO)C(=O)c2cc(NC(=O)Nc3ccc4c(c3)OCO4)ccc2O1 | -0.98%
9 | C[C@@H]1CN([C@@H](C)CO)C(=O)Cc2cc(NS(C)(=O)=O)ccc2O[C@H]1CN(C)S(=O)(=O)c1ccc(F)cc1 | 0.13%
10 | CC(=O)NC[C@H]1[C@H](c2ccccc2)[C@@H](CO)N1C(=O)Cc1cccnc1 | -0.409%
11 | COc1ccccc1-c1ccc2c(c1)O[C@@H](CN(C)C(=O)Nc1ccccc1)[C@H](C)CN([C@@H](C)CO)S2(=O)=O | 0.048%
12 | COc1cc(NC(=O)COC(=O)c2cnc(C)cn2)c(C)cc1[N+](=O)[O-] | 43.3% (active)
13 | O=C(c1ccncc1)c1ccc([N+](=O)[O-])cc1 | 43.1% (active)
14 | CN(C)C(=O)C[C@H]1C[C@@H]2c3cc(NC(=O)NC4CCCCC4)ccc3O[C@@H]2[C@@H](CO)O1 | -7.03%
15 | COCC(=O)Nc1ccc2c(c1)OC[C@H](C)N(Cc1ccccc1)C[C@H](C)[C@@H](OC)CN(C)C2=O | -0.276%
16 | Cc1ccc(CS(=O)(=O)CCC(=O)NCc2ccc(F)cc2)cc1 | -0.138%
17 | O=C(N[C@@H]1CC[C@@H](CCNS(=O)(=O)c2ccccc2Cl)O[C@@H]1CO)c1ccccc1 | -0.098%
18 | CCCNC(=O)N1C[C@@H]2[C@H](c3ccccc31)[C@@H](CO)N2C(=O)NC(C)C | -0.334%
19 | C[C@@H]1CCCCO[C@@H](CN(C)Cc2ccccc2)[C@H](C)CN([C@H](C)CO)C(=O)c2cc(NC(=O)Nc3cccc4ccccc34)ccc2O1 | -0.579%
20 | COc1ccc(NC(=O)N(C)C[C@@H]2OCCCC[C@@H](C)Oc3ccc(NC(=O)C4CCCCC4)cc3C(=O)N([C@@H](C)CO)C[C@@H]2C)cc1 | -0.291%
21 | Cc1cc(C)n(CC(=O)Nc2ccc([N+](=O)[O-])cc2)n1 | -0.311%
22 | CCS(=O)(=O)N1Cc2cc(C(=O)N(C)C)nc(-c3cccc(-c4ccc(C#N)cc4)c3)c2[C@H]1CCO | -0.41%
23 | COCCN(C(=O)C(C)C)c1nnc(-c2ccc(C(C)(C)C)cc2)s1 | 1.53% (active)
24 | CSc1ccc(/C=N/N2CCN(Cc3ccccc3Cl)CC2)cc1 | 43.3% (active)
25 | O=C(Nc1cc(F)ccc1F)N[C@@H]1C=C[C@@H](CC(=O)N2CCc3ccccc3C2)O[C@@H]1CO | -0.137%
26 | CN1CCN(C(=O)c2ccc(-c3ccc(Br)cc3)o2)CC1 | -0.078%

Row | Structure (SMILES) | activity (Tm shift, normalised)
27 | Cc1ccc(NC(=O)c2cccnc2C(=O)Nc2ccc(C)cc2)cc1 | 0.363%
28 | CCN(Cc1ccncc1)C(=O)CCc1ccccc1 | 0.094%
29 | O=C(CC(c1ccccc1)c1ccccc1)NCC(O)c1ccc([N+](=O)[O-])cc1 (configuration not stated) | -0.099%
30 | Nc1nonc1-n1nnc(C(=O)N/N=C/c2c[nH]c3ccccc23)c1-c1ccccc1 | 0.702%
31 | Cc1ccc(C(=O)N/C(=C/c2cccs2)C(=O)NCC2CCCO2)cc1 (configuration not stated) | 42.9% (active)
32 | Cc1ccccc1-c1cnc2c(c1)C(=O)N([C@H](C)CO)C[C@@H](C)[C@H](CN(C)C(=O)c1cccnc1)O2 | 0.163%
33 | O=[N+]([O-])c1ccc(N2CCN(CC(O)COc3ccccc3)CC2)cc1 (configuration not stated) | 43.9% (active)
34 | O=C(C[C@H]1CC[C@H](NC(=O)c2ccc(F)cc2)[C@@H](CO)O1)NCCc1ccncc1 | -0.269%
35 | CCCOc1ccc(-c2c(C(=O)N/N=C/c3ccco3)nnn2-c2nonc2N)cc1 | -0.098%
36 | COc1ccc(/C(C)=N/NC(=O)c2ccc3nc[nH]c3c2)cc1 | 0.005%
37 | CC(C)(C)N1C(=O)c2c(C(=O)OCc3ccccc3)[nH]c(-c3ccccc3)c2C1=O | 2.17% (active)
38 | C[C@@H]1CN([C@H](C)CO)C(=O)c2cc(-c3cccc(C(=O)N(C)C)c3)cnc2O[C@H]1CN(C)S(=O)(=O)c1ccc(F)cc1 | -0.014%
39 | COC(=O)c1cc(C(=O)N(Cc2ccccc2)c2ccccn2)cc([N+](=O)[O-])c1 | 0.167%
40 | CCC(=O)N(C)C[C@H]1Oc2ncc(C#CC(C)C)cc2C(=O)N([C@@H](C)CO)C[C@H]1C | 0.017%
41 | O=C(Nc1ccc(C(F)(F)F)cc1)N[C@@H]1CC[C@H](CC(=O)N2CCCCC2)O[C@H]1CO | -0.164%
42 | CNC[C@@H]1Oc2ccc(NC(=O)C3CCCCC3)cc2CC(=O)N([C@@H](C)CO)C[C@H]1C | 0.125%
43 | CC(C)NC(=O)N(C)C[C@@H]1Oc2c(NC(=O)c3nc4ccccc4s3)cccc2C(=O)N([C@H](C)CO)C[C@H]1C | 29.2% (active)
44 | O=C(OCc1cc(=O)n2ccsc2n1)C1(c2ccc(Cl)cc2)CC1 | 0.39%
45 | O=C(COc1coc(CN2CCN(c3ccccc3F)CC2)cc1=O)N1CCc2ccccc21 | -0.217%
46 | COC(=O)C1=C(C)N(C)C(=S)NC1c1ccccc1 (configuration not stated) | 0.104%
47 | COc1ccc(NC(=O)N[C@H]2CC[C@@H](CCNC(=O)c3cc(Cl)cc(Cl)c3)O[C@H]2CO)cc1 | 0.37%
48 | Cc1ccc(S(=O)(=O)N(C)C)cc1NC(=O)c1ccccc1Br | -0.075%
49 | CN(C)CC(=O)N[C@H]1CC[C@@H](CCNC(=O)C2CCCC2)O[C@@H]1CO | 0.021%
50 | CC(Sc1nncn1C)C(=O)Nc1cc(C(F)(F)F)ccc1N1CCOCC1 (configuration not stated) | 43% (active)
51 | O=C(C[C@@H]1C[C@@H]2c3cc(NC(=O)Nc4ccc(C(F)(F)F)cc4)ccc3O[C@@H]2[C@@H](CO)O1)NCCc1ccccc1 | 0.083%
52 | COc1ccc(S(=O)(=O)N(C)C[C@@H]2OCCCC[C@@H](C)Oc3ccc(NC(=O)c4ccccc4)cc3C(=O)N([C@@H](C)CO)C[C@H]2C)cc1 | 0.83%

Row | Structure (SMILES) | activity (Tm shift, normalised)
53 | CN(C)CC(=O)N1[C@@H](CO)[C@H](c2ccccc2)C12CN(C(=O)c1cccc(F)c1)C2 | 0.354%
54 | COc1cccc(C(=O)n2ccc(-c3cccs3)n2)c1 | -0.099%
55 | COC(=O)C[C@@H]1CC[C@@H]2[C@H](COc3ccc(NC(=O)c4cccc(F)c4)cc3C(=O)N2C)O1 | -0.235%
56 | O=C(CN1C(=O)NC2(CCCC2)C1=O)Nc1cc(C(F)(F)F)ccc1N1CCOCC1 | 0.22%
57 | Cn1cc(CCC(=O)NC2CC2)c2ccccc21 | -0.251%
58 | CCC(=O)Nc1ccc2c(c1)C(=O)N(C)C[C@H](OC)[C@H](C)CN(C(=O)c1ccccc1F)[C@@H](C)CO2 | 0.053%
59 | CC(CNC(=O)Cn1cnc2c(OCc3ccccc3)ncnc21)c1ccccc1 (configuration not stated) | -0.208%
60 | O=C(C[C@H]1C[C@H]2c3cc(NC(=O)CC4CC4)ccc3O[C@H]2[C@H](CO)O1)NCc1ccccc1 | 0.206%
61 | CCn1c(-c2ccncc2)n[nH]c1=S | 0.117%
62 | CCCN1C[C@H](C)[C@@H](OC)CN(C)C(=O)c2cc(NS(=O)(=O)CC)ccc2OC[C@H]1C | -0.257%
63 | COc1ccc(F)c(-c2nc(CN3CCC(c4ccccc4)CC3)c(C)o2)c1 | 0.157%
64 | CCCC#Cc1ccc([C@H]2[C@H]3CN(C(=O)Nc4cccc(F)c4)CC(=O)N3[C@H]2CO)cc1 | 0.366%
65 | COc1cc(OC)cc(-c2nc(=S)n3ccsc3n2)c1 | 43.5% (active)
66 | CNC[C@@H]1Oc2ccc(NC(=O)C3CCCCC3)cc2C(=O)N([C@@H](C)CO)C[C@H]1C | 1.59% (active)
67 | COc1cc(C=NNC(=O)c2cccnc2)ccc1OC(=O)c1ccccc1F | -0.02%
68 | COc1cc(OC)cc(-c2nnc(N(C)C(=O)c3ccncc3)s2)c1 | -0.259%
69 | COc1ccccc1N(CC(=O)Nc1ccccc1C(=O)N1CCCC1)S(C)(=O)=O | 41.8%
70 | Cc1cc(C)cc(NC(=O)CN2C(=O)c3ccccc3C2=O)c1 | -0.094%
71 | N#Cc1cccc(Nc2c3c(nc4ccccc24)CCCC3)c1 | 0.042%
72 | COc1ccccc1C(=O)Nn1cnnc1 | 0.115%
73 | C/C(COc1ccccc1)=N\NC(=O)c1nnn(-c2nonc2N)c1-c1ccc(C)cc1 | 43.2% (active)
74 | CO[C@@H]1CN(C)C(=O)c2cc(NC(=O)c3ccccc3F)ccc2OC[C@H](C)N(C(C)=O)C[C@@H]1C | 0.052%
75 | O=C(Nc1cccc(F)c1)NC1CCCCCCC1 | 0.32%
76 | N#C[C@@H]1[C@@H](c2ccccc2)[C@H](CO)N1C(=O)c1cc(Cl)cc(Cl)c1 | -0.051%
77 | C[C@H](CO)N1C[C@H](C)[C@@H](CN(C)CC2CC2)Oc2ccc(NC(=O)CCCN(C)C)cc2CC1=O | -0.128%
